Measured values taken from PubChem BioAssay.
Where “and” joins values, the source holds several entries; their conditions need not be identical. Identical values can stand only once. Calls of active or inactive are those of the source. Cut-off read from the data, not from the text of the source, unless noted: active = inhibition above about 33%; inactive = the rest.

Columns and labels:
[1] = target: Nuclear receptor coactivator 3 (Homo sapiens) (UniProt Q9Y6Q9); assay: SRC3 coactivator transcriptional activity inhibitors, confirmation, cell-based, luminescence, quadruplicate (AID 588792;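 active = mean inhibition over 43.08%, the solvent-only control mean plus 3 SD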;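 note: 0% = DMSO treated cells and 100% = gossypol at 36 µM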); settings: HEK293 GAL4-SRC3 luciferase reporter, at 3.6 µM, hits give high values
[2] = tested on: transactivating tegument protein VP16 (Human herpesvirus 1), Gal4-VP16 luciferase reporter; assay: VP16 transactivation inhibitors, counter-screen for SRC3 inhibitor project, cell-based, luminescence, high throughput (AID 588794; in the data active = inhibition above about 30%); settings: mammalian cells, VP16-driven luciferase reporter luminescence; at 3.6 µM; hits give high values
[3] = StAR promoter reporter inhibitors, counter-screen for LRH-1 inverse agonist project, cell-based, luminescence, high throughput (AID 651611; in the data active = inhibition above about 28%); settings: StAR promoter luciferase reporter counterscreen, at 3.6 µM, hits give high values
[4] = target: Nuclear receptor subfamily 5 group A member 2 (Homo sapiens) (UniProt O00482); assay: LRH-1 (NR5A2) inverse agonists, retest, confirmation, cell-based, luminescence (AID 651613; in the data active = inhibition above about 42%;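 note: HEK293T cells co-transfected with LRH-1 and StAR promoter luciferase reporter; 0% = vehicle wells and 100% = parental cells lacking receptor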); settings: cell-based LRH-1 luciferase reporter, inverse agonism; at 3.6 µM; hits give high values
[5] = target: Steroidogenic factor 1 (Homo sapiens) (UniProt Q13285); assay: SF1 (NR5A1) inverse agonists, counter-screen for LRH-1 inverse agonist project, cell-based, luminescence, high throughput (AID 651614; in the data active = inhibition above about 44%;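 note: cells cotransfected with StAR promoter reporter and SF1 expression vector; 0% = vehicle on cells with receptor and 100% = vehicle on cells lacking receptor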); settings: cell-based SF1 luciferase reporter, at 3.6 µM, hits give high values
[6] = VP16 transactivation reporter inhibitors, counter-screen for LRH-1 inverse agonist project, cell-based, luminescence, high throughput (AID 651615); settings: Gal4-VP16 luciferase reporter cells, at 3.6 µM, hits give high values

Measured: inhibition

Nuclear receptor coactivator 3 (Homo sapiens), sequence (Q9Y6Q9 whole entry, looked up, the tested form may be a part): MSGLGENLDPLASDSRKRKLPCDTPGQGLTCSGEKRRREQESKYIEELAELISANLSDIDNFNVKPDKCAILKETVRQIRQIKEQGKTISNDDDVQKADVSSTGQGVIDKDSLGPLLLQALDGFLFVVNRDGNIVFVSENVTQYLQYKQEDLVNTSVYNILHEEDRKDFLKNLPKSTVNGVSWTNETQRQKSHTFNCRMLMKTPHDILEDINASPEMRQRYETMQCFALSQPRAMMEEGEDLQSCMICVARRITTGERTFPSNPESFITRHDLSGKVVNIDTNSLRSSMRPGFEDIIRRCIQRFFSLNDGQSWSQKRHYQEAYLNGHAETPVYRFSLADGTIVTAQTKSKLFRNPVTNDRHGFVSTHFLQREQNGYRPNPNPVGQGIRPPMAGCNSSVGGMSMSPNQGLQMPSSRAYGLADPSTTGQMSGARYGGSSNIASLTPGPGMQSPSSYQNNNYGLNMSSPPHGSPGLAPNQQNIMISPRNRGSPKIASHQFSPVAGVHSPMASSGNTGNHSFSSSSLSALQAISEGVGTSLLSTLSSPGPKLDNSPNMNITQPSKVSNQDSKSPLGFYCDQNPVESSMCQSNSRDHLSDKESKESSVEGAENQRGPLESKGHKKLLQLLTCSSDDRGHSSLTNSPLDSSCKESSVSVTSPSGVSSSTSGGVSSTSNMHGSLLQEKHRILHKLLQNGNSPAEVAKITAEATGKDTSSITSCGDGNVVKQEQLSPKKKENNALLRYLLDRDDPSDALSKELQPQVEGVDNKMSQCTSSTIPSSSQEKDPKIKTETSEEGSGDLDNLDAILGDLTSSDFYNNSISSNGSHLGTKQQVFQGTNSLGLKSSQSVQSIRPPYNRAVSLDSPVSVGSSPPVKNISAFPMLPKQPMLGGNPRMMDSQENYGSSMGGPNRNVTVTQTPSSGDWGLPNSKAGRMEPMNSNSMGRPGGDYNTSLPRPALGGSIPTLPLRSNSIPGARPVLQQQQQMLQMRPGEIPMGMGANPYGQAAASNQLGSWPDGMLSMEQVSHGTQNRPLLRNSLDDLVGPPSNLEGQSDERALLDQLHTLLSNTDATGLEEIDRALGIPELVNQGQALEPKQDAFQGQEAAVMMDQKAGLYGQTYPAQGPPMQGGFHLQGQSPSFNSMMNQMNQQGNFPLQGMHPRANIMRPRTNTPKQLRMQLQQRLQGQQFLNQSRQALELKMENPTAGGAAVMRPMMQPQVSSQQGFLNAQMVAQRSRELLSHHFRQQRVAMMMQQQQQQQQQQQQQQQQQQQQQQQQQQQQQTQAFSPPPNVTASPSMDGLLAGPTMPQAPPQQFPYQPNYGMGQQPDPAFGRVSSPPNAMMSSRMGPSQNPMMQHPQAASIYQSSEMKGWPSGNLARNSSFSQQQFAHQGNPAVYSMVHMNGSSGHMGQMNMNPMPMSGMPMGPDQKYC
Steroidogenic factor 1 (Homo sapiens), sequence (Q13285 whole entry, looked up, the tested form may be a part): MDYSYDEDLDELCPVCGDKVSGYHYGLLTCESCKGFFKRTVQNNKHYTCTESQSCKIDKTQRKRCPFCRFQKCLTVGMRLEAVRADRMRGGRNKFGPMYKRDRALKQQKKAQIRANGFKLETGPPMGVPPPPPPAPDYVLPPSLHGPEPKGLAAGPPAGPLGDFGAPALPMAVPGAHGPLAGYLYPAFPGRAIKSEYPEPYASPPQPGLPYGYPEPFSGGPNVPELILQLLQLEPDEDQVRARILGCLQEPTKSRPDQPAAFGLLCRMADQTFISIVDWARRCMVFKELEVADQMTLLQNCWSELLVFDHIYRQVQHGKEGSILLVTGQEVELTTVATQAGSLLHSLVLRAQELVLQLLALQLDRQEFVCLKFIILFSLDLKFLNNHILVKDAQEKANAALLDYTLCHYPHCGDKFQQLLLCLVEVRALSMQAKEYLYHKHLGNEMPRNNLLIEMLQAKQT
Nuclear receptor subfamily 5 group A member 2 (Homo sapiens), sequence (O00482 whole entry, looked up): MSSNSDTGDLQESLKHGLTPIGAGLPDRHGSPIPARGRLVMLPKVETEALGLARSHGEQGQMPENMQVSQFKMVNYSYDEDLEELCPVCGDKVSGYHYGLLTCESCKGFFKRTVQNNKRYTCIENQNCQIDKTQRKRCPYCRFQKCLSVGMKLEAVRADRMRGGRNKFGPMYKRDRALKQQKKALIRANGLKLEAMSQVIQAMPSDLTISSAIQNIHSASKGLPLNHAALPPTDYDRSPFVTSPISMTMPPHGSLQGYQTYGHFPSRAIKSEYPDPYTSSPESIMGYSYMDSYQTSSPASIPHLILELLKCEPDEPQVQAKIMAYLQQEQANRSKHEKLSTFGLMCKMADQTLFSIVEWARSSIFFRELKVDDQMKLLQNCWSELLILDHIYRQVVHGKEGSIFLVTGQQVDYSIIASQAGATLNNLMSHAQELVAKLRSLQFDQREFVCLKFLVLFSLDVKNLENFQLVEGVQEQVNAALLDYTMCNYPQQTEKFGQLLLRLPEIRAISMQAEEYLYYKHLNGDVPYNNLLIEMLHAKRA

CCOc1ccc(-n2c(-c3ccccc3)c[n+]3c2CCCCC3)cc1
inactive: [1] 28.7%
active: [2] 52.4% | [3] 29.9% | [4] 90.5% | [5] 72.3% | [6] 66.2%

c1cnc2c(c1)ccc1cccnc12
inactive: [1] 42.2%
active: [2] 31.6% | [3] 70.5% and 77.1% | [4] 104% | [5] 59.1% and 70.5% | [6] 50.6% and 74.9%

Clc1ccc(C2=Nn3c(nnc3-c3n[nH]c4c3CCC4)SC2)cc1
active: [3] 61.5% | [4] 46.5% | [5] 66.8%
inactive: [1] 28.4% | [2] -31.7% | [6] -54.9%

Cc1cc(C(=O)NC2CCCc3c2cnn3-c2ccc(C)c(C)c2)n(C)n1 (centres undefined)
active: [2] 52.5% | [3] 33.4% | [4] 62% | [5] 57.4% | [6] 67.1%
inactive: [1] 21.1%

CCN1/C(=C/c2ccc3cc(C)ccc3[n+]2CC)Sc2cc(C)ccc21
active: [2] 64% | [3] 39.8% | [4] 108% | [5] 75.6% | [6] 83.3%
inactive: [1] 26.1%

O=C(Nc1ccc(S(=O)(=O)Nc2ccccc2)cc1)c1ccc(CN2CCOCC2)cc1
inactive: [1] 9.71% | [3] 21.8%
active: [2] 36% | [4] 56.4% | [5] 57.4% | [6] 57.6%

COc1cc(N(C)C)ccc1C=c1c2ccccc2n2c1cc(-c1ccccc1)[n+]2C
active: [1] 57.7% | [2] 67.2% | [3] 56.9% | [4] 109% | [5] 87.4% | [6] 92.5%

Cc1sc(NC(=O)c2ccco2)c(C(c2cccnc2)N2CCN(c3ccc(F)cc3)CC2)c1C (centres undefined)
inactive: [1] 19.5% | [3] 24.4%
active: [2] 31.9% | [4] 61.9% | [5] 60.2% | [6] 53.9%

Nc1cc(Cc2ccccc2)ccc1O
inactive: [1] -9.82% | [2] -12.4% | [3] 9.01% | [4] 25.7% | [5] 33.2% | [6] -10.3%

O=C(Nc1sc2c(c1C(=O)O)CCCCC2)c1ccccc1
inactive: [1] -1.12% | [2] 24.2% | [3] 1.22%
active: [4] 57% | [5] 59% | [6] 53.1%

Cn1nccc1C(=O)NC1CCCc2c1cnn2-c1ccc(C(C)(C)C)cc1 (centres undefined)
active: [2] 49.3% | [3] 42.5% | [4] 63.5% | [5] 69.7% | [6] 58.2%
inactive: [1] 15%

CN(CCOc1ccc(Cl)cc1)C(=O)c1cccc(S(=O)(=O)N2CCN(c3ccc(F)cc3)CC2)c1
active: [2] 41.2% | [4] 60.9% | [5] 63.8% | [6] 53.2%
inactive: [1] 24.4% | [3] 24.3%

CCOC(=O)c1sc(N(Cc2ccccc2)C(=O)COC(=O)c2ccc(O)cc2)nc1C
active: [1] 69.3% | [2] 37.4% | [4] 55.2% | [5] 61.2% | [6] 37.1%
inactive: [3] -92.1%

O=C(NC1CCCCCCC1)c1cc(COc2ccc3ncccc3c2)on1
active: [2] 40.2% | [4] 55% | [5] 54.8% | [6] 51.6%
inactive: [1] 17.3% | [3] 25.3%

COC(=O)c1ccc(COC(=O)c2[nH]c(C)c(C(C)=O)c2C)o1
inactive: [1] 19.6% | [2] 15.9% | [3] 12.8% | [5] 38.7%
active: [4] 54.4% | [6] 41%

COc1ccc(OC)c2nc3c(C(=O)NCCN(C)C)cccc3nc12
inactive: [1] -25.8%
active: [2] 65% | [3] 53.2% | [4] 77.8% | [5] 70.5% | [6] 75.7%

CCOC(=O)c1c2c(n(-c3ccc(OC)cc3)c1C)C(=O)C(=O)c1ccccc1-2
active: [1] 45.9% | [2] 33.8% | [3] 63% | [4] 66.5% | [5] 63.8% | [6] 50.3%

C#CC(=O)N(c1ccc(OC)c(OC)c1)C(C(=O)NC1CCCC1)c1cccs1 (centres undefined)
active: [4] 57.3%
inactive: [1] 25.2% | [2] -2.4% | [3] 17.7% | [5] 35.4% | [6] 10.9%

CCOC(=O)C1=Nc2ccccc2C1=[N+]=[N-]
inactive: [1] 35.7% | [3] 14.1%
active: [2] 46% | [4] 53.3% | [5] 45.2% | [6] 53.2%
